This is an account of results in PubChem BioAssay (Tox21).

Molecules are shown by their SMILES. Several values for one entry are separate records, joined by “and”; a condition that tells them apart may be missing. Identical values can stand only once. Records with an inconclusive call do not appear. A call without a number means that no potency is given here. A structure can be active in one record and inactive in another. Activity calls are given as the source filed them. The call rests on the fitted dose curve; in most records, active means well fitted cell-killing curve with a large enough effect in the repeat runs; inconclusive means weak or mixed curves, or effect the other way; inactive means flat fitted curve, though single readings scatter.
Potency means the concentration at half of the fitted maximal effect.

This experiment in a line: Human pregnane X receptor (PXR) small molecule agonists, qHTS cell viability counter screen (AID 1346977). Further: nearly all actives have a fitted effect of over 50% in size. The conditions noted are these: PXR-Luc HepG2 viability, CellTiter-Fluor, 24 h; series mostly up to 92.4 µM; activity change, negative = cytotoxicity: at the top concentration. The text has this:
U.S. Tox21 Program National Center for Advancing Translational Sciences [NCATS] NIH Chemical Genomics Center [NCGC] U.S. Environmental Protection Agency [EPA] National Institutes of Environmental Health Sciences [NIEHS] National Toxicology Program [NTP] U.S. Food and Drug Administration [FDA] Tox21 Assay Overview: The human pregnane X receptor (hPXR) regulates the expression of several drug metabolizing enzymes and induction of these proteins is a major mechanism for developing drug resistance in cancer. One such key enzyme catalyzing the drug metabolism is cytochrome P450 3A4 (CYP3A4). Changes in CYP3A4 expression affect drug metabolism, thereby reducing the therapeutic efficacy and altering toxicological response to a drug and which finally causes adverse drug interaction. To screen Tox21 libraries for compounds that activate hPXR-mediated CYP3A4 gene expression, PXR-Luc HepG2 cells were used. Also cytotoxicity of the compounds was tested in parallel by measuring the cell viability using CellTiter-Fluor assay system in the same wells.
Tox21 Assay Protocol Summary: PXR-Luc HepG2 cells were dispensed at 2,000 per well in 5uL of assay medium containing 5% charcoal-stripped FBS into white solid bottom 1536-well plates (Corning Life Sciences, Corning, NY) using a Multidrop Combi (Thermo Scientific, Waltham, MA) dispenser. The assay plates were incubated at 37 C and 5% CO2 for 5hr, and then 23nL of compounds dissolved in DMSO and positive control were transferred using a Pintool station (Wako, San Diego, CA). The assay plates were incubated at 37C and 5% CO2 for 24hr. For cytotoxicity read, after 23hr incubation at 37C, 1uL CellTiter-Fluor reagent (Promega Corporation, Madison, WI) was added to each well of the assay plates using Flying Reagent Dispenser (FRD, Aurora Discovery, San Diego, CA). After 1hr incubation at 37C and 5% CO2, the fluorescence signal was quantified using a ViewLux plate reader (PerkinElmer, Shelton, CT).
Background: Quantitative high-throughput screening tests each substance at several concentrations.
Take `COC(=O)c1ccc(C)cc1`: the Potency result was “inactive”.

As for `O=[Se](O)O`, the Potency is 24.4 µM (active) and the activity change, negative = cytotoxicity was 6.76% [at 19 µM] (inactive).

As for `CC(=O)Oc1ccc(C(c2ccc(OC(C)=O)cc2)c2ccccn2)cc1`, the Potency result was “inactive”.

Consider `OC[C@H]1O[C@@H]2O[C@H]3[C@H](O)[C@@H](O)[C@@H](O[C@H]4[C@H](O)[C@@H](O)[C@@H](O[C@H]5[C@H](O)[C@@H](O)[C@@H](O[C@H]6[C@H](O)[C@@H](O)[C@@H](O[C@H]7[C@H](O)[C@@H](O)[C@@H](O[C@H]1[C@H](O)[C@H]2O)O[C@@H]7CO)O[C@@H]6CO)O[C@@H]5CO)O[C@@H]4CO)O[C@@H]3CO`, for which the “activity change, negative = cytotoxicity” value was 2.36% (inactive).

For the molecule `COCCOCCOCCO`, the Potency result was “inactive”.

Consider `CC1(C)C(C=C(Cl)Cl)C1C(=O)OCc1cccc(Oc2ccccc2)c1` (stereo not given), for which the Potency result was “inactive”.

Turning to `C[N+](C)(C)CCO`, the Potency entry was “inactive”.

Regarding `O=C1OC2(c3ccccc31)c1cc(I)c(O)c(I)c1Oc1c2cc(I)c(O)c1I`, the Potency is 7.78 µM (active) [middle of 4 runs].

As to `C[C@]12CC[C@@H]3c4ccc(O)cc4CC[C@H]3[C@@H]1CC[C@H]2O`, the “activity change, negative = cytotoxicity” value was -13.2% (inactive).

On to `C=CCOC(=O)C(=C)C`, for which the Potency result was “inactive”.

Turning to `C=CN1CCCC1=O`, the Potency entry was “inactive”.

For `C/C=C/C(=O)N(CC)c1ccccc1C`, the Potency result is “inactive”.

On to `CC/C=C\C/C=C\C/C=C\CCCCCCCC(=O)O`, for which the “activity change, negative = cytotoxicity” value is 0.343% (inactive).

With `O=C(CCCN1CCC(O)(c2ccc(Cl)cc2)CC1)c1ccc(F)cc1`, the Potency is 27.3 µM (active) and 23.7 µM (active).

As for `CCCOCCO`, the Potency result was “inactive”.

With `OCCNCCO`, the Potency entry is “inactive”.

As for `CCC(Cc1c(I)cc(I)c(N)c1I)C(=O)O` (stereo not given), the Potency result was “inactive”.

In the case of `O=S1(=O)CCCO1`, the Potency entry was “inactive”.

For the molecule `C=C[C@H]1CN2CC[C@H]1C[C@@H]2[C@@H](O)c1ccnc2ccc(OC)cc12`, the “activity change, negative = cytotoxicity” value is -25.4% [at 42.5 µM] (inactive).

In the case of `Cc1ccc([N+](=O)[O-])c(C)c1`, the Potency entry is “inactive”.

Turning to `NC[C@H](O)c1ccc(O)c(O)c1`, the “activity change, negative = cytotoxicity” value was -18.4% [at 42.5 µM] (inactive).

On to `CC(C)(C)c1cccc(C(C)(C)C)c1O`, for which the “activity change, negative = cytotoxicity” value was 6.79% (inactive).

In the case of `Cc1ccc(S(=O)(=O)O)cc1C`, the Potency result is “inactive”.

As to `Cc1ccc(S(=O)(=O)NCl)cc1`, the Potency entry was “inactive”.

`Cc1ccc(C(C)(C)C)c(O)c1`: the Potency result was “inactive”.

With `Cc1ccc(C(C)(C)C)cc1`, the Potency result was “inactive”.

For `C[C@]12C=CC(=O)C=C1CC[C@H]1[C@@H]3C[C@@H](O)[C@](O)(C(=O)CO)[C@@]3(C)C[C@H](O)[C@@]12F`, the Potency result is “inactive”.

For `C1CN(SSN2CCOCC2)CCO1`, the Potency result is “inactive”.

In the case of `CC(=O)Oc1c(C)c(C)c2c(c1C)CC[C@@](C)(CCC[C@H](C)CCC[C@H](C)CCCC(C)C)O2`, the Potency result was “inactive”.

For the molecule `[Na+]`, the Potency result is “inactive”.

Regarding `CC1=CC(C)(C)Nc2ccccc21`, the Potency result is “inactive”.

Regarding `CC(=O)OC(C)C`, the Potency entry is “inactive”.

For `CC(=O)Nc1ccc2c(c1)Cc1cc(NC(C)=O)ccc1-2`, the Potency result was “inactive”.

For `O=C(O)CCCC(=O)O`, the Potency entry is “inactive”.

Regarding `CC1(C)OC(=O)NC1=O`, the Potency entry was “inactive”.

For `c1ccc2c(c1)[nH]c1ccccc12`, the Potency entry is “inactive”.

As to `Clc1ccc(Sc2cc(Cl)c(Cl)cc2Cl)cc1`, the Potency entry was “inactive”.

`CC(C)[C@@H]1CC[C@@H](C)CC1=O`: the Potency result is “inactive”.

For `CCc1cccc2c3c([nH]c12)C(CC)(CC(=O)O)OCC3` (stereo not given), the Potency result is “inactive”.
